Test results as given in PubChem BioAssay AID1645860 (Buhrlage Lab, Dana-Farber Cancer Institute and Novartis …, 2021).
Hit rate of the full screen: of about 47,000 compounds, about 2,500 (5.3%) were called active. The list comes from a sample in which actives are over-represented; it also holds similar structures and randomly drawn compounds. Values without a mark were called inactive. Rule as the data show it: active = inhibition above about 30%; inactive = the rest.

Target: Ubiquitin carboxyl-terminal hydrolase 30 (Homo sapiens) (UniProt Q70CQ3)
Sequence (Q70CQ3 whole entry, looked up): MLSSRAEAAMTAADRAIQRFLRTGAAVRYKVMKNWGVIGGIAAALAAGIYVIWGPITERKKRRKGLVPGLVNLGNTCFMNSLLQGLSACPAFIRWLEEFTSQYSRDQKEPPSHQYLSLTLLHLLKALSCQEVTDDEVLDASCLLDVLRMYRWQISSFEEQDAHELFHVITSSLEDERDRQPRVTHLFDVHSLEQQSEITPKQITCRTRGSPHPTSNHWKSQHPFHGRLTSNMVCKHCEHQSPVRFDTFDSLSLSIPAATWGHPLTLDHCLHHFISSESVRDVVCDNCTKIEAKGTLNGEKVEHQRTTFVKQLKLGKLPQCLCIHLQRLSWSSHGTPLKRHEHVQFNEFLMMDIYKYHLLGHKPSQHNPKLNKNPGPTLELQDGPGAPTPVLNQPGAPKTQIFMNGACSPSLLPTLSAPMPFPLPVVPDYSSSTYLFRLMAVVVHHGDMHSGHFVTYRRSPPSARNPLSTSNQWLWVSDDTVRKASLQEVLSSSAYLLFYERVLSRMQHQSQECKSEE
Experiment: blocks human USP30 ubiquitin-rhodamine cleavage (AID 1645860)
Details: purified USP30, Ub-rhodamine cleavage fluorescence; at 25 µM; hits give high values

Row | Structure (SMILES) | inhibition
1 | O=C(O)/C(=C\c1ccc(Br)cc1)NC(=O)c1ccco1 | -0.242%
2 | O=C(Nc1ccc(Oc2ccccc2F)cc1)C1CCN(Cc2cccc(O)c2)CC1 | 23%
3 | Cc1cc(C)n(-c2ccc(C(=O)NCC(c3ccccc3)c3c[nH]c4ccccc34)cc2)n1 (stereo not given) | -19.5%
4 | COc1cc(OC)cc(-c2nnc(NC(=O)c3ccc([N+](=O)[O-])o3)o2)c1 | 40.1% (active)
5 | COc1ccc(CCNC(=O)CCCn2c(=O)c3ccccc3n(CC(=O)OCc3ccccc3)c2=O)cc1OC | 64.1% (active)
6 | COc1ccccc1NC(=O)c1cccc(S(=O)(=O)N2CCc3ccccc32)c1 | -7.37%
7 | Cc1cc(C)nc(N(C(=O)C2CC2)c2ccc(OC(F)(F)F)cc2)n1 | -22.9%
8 | O=C(Nc1c(C(=O)N2CCOCC2)oc2ccccc12)c1ccccc1F | 10.2%
9 | Cc1cccc2c1N(C(=O)Nc1ccc(OCc3ccccc3)cc1)CCC2 | 16.1%
10 | COc1ccc(-c2noc(C3(c4ccccc4)CCOCC3)n2)cc1 | 32.8% (active)
11 | c1ccc(Cn2nnc3c(N4CCCCC4)ncnc32)cc1 | 3.44%
12 | COc1ccc(NC(=O)CS(=O)(=O)c2cn(CC(=O)N3CCCC3)c3ccccc23)cc1 | 30.4% (active)
13 | Cc1nc(C)n(CC2CCCCN2Cc2ncc(C(C)(C)C)o2)n1 (stereo not given) | -97.5%
14 | Cc1cnc(N2CCC3(CC(=O)N(c4cccnc4)C3)C2)nc1 (stereo not given) | -20.9%
15 | CCOC(=O)N1CCC(NC(=O)CCc2ccccc2)CC1 | 11.3%
16 | COc1cccc(C(=O)N[C@@H]2C[C@@H](Oc3ccccc3)[C@H](O)[C@H]2O)c1 | 26.7%
17 | COc1cc(Cn2cnc3c([nH]c4ccc(Br)cc43)c2=O)cc(OC)c1 | 57.3% (active)
18 | Cc1nc2nc(NCc3ccccc3)[nH]n2c(=O)c1CCC(=O)N1CCC(C)CC1 | 0.108%
19 | O=C(CSc1ccc2nnc(-c3ccccc3)n2n1)N1CCCc2ccccc21 | 51.5% (active)
20 | COC(=O)c1ccccc1NC(=O)Cn1cc(S(=O)(=O)Cc2ccc(C)cc2)c2ccccc21 | -13.4%
21 | COc1ccc(NC(=O)C2=C(C)Nc3ncnn3C2c2cccc(OCc3ccc(F)cc3)c2)c(OC)c1 (stereo not given) | 60.3% (active)
22 | CCc1nnc(NC(=O)c2cc(-c3ccc(C)c(C)c3O)n[nH]2)s1 | 17.9%
23 | Cc1ccc2c(c1)C(c1ccc(F)cc1)N(C(=O)CC1CCCCC1)CC(=O)N2 (stereo not given) | 26.9%

Row | Structure (SMILES) | inhibition
24 | COc1ccc(C2CC(=O)c3cnc(NC(=O)c4cc(OC)c(OC)c(OC)c4)nc3C2)c(OC)c1 (stereo not given) | 24.2%
25 | O=C(Nc1ccc2cn[nH]c2c1)c1cnn(-c2ccccc2)n1 | -23.9%
26 | Cc1cccc(-c2cnc(C(O)c3ccc4c(c3)OCO4)[nH]2)c1 (stereo not given) | -30.9%
27 | COc1ccc(S(=O)(=O)N(C(=O)c2ccccc2)c2ccc3oc4c(c3c2)CCCC4)cc1 | -10.1%
28 | Cc1oc(-c2ccccc2)nc1C(=O)N(C)Cc1cccc(Cl)c1Cl | -7.53%
29 | Cc1nc(-c2ccc(C)c(S(=O)(=O)NC3CCCC3)c2)cs1 | -1.27%
30 | COc1ccc(N2C(=O)N(Cc3ccccc3)S(=O)(=O)c3cccnc32)cc1 | 13.9%
31 | CNc1cc(C2CCCN2C(=O)c2cc3c([nH]c2=O)CCC3)ccn1 (stereo not given) | -20.8%
32 | CC(=O)N1CCCc2ccc(NC(=O)c3cccc([N+](=O)[O-])c3)cc21 | 16.5%
33 | COc1ccc(CN=C2NS(=O)(=O)C(c3ccc(F)cc3)=C2C)cc1OC | 37% (active)
34 | COc1cc(Cl)c(NC(=O)c2cc(-c3ccccn3)n[nH]2)c(OC)c1 | 31.5% (active)
35 | O=C(Nc1ccccc1F)Nc1nnc2cccc(Cl)n12 | -21.8%
36 | O=c1c2ccccc2c(-c2nc(-c3ccncc3)no2)cn1-c1ccc(F)cc1 | 44.8% (active)
37 | O=C(Nc1ccc(N2CCN(C3CCCC3)C2=O)nc1)c1cccnc1 | -14.2%
38 | COc1ccc(-c2cc(C(F)F)n3ncc(C(=O)N(C)Cc4c(C)nn(C)c4C)c3n2)cc1 | -14.7%
39 | O=C(Cn1c(=O)n(Cc2ccc3c(c2)OCO3)c(=O)c2cccnc21)Nc1ccc(F)cc1 | 21.5%
40 | COc1ccc(CCC(=O)Nc2ccc3nc(N4CCOCC4)cc(C)c3c2)cc1 | -2.1%
41 | CCc1ccc(-n2nnc(C(=O)Nc3nnc(CC)s3)c2C)cc1 | 30.5% (active)
42 | CCCC(=O)Nc1nc2ccc(CCC(=O)NCc3ccc(F)cc3)cc2s1 | -10.2%
43 | CC(C)CN1[C@H]2CCN(C(=O)c3ccccc3)CC[C@@H]2Oc2ccccc2S1(=O)=O | 16.5%
44 | Cc1cncc(C2CCCN(C(=O)CCc3cc(Cl)no3)C2)n1 (stereo not given) | -18.4%
45 | Cc1cc(=O)n(CC(=O)NCc2ccccc2)c(N2CCCC2)n1 | 0.241%
46 | CCNC(=O)c1ccc2c(c1)nc1n2CCN(CC2CCCO2)C1 (stereo not given) | -93.9%

Row | Structure (SMILES) | inhibition
47 | O=C1CN(C(=O)c2cccc3ccccc23)C(c2ccc(F)cc2)c2cc(Br)ccc2N1 (stereo not given) | 16%
48 | CC(=O)CCCSc1ncnc2c1sc1nc(N3CCOCC3)c3c(c12)CC(C)(C)OC3 | 36.7% (active)
49 | Cc1cccc(NC(=O)c2ccc(N3CCC(C)CC3)c([N+](=O)[O-])c2)c1C | -29.1%
50 | COc1cc(NC(=O)C2CCCCC2)c(OC)cc1NC(=O)CCC(=O)N1CCCCC1 | -281%
51 | O=C(NC1CCCCCC1)c1nc(Cn2cnc3ccccc3c2=O)no1 | 9.85%
52 | Cc1ccccc1NC(=O)Cc1csc2nc(-c3ccc(F)cc3)cn12 | 88.4% (active)
53 | O=S(=O)(c1ccccc1)N1CCC(n2cnnc2-c2ccccc2)CC1 | -0.303%
54 | CC1(C)Cc2nc(-c3ccccc3)nc(SCC(=O)Nc3cccc4ccccc34)c2CO1 | -6.78%
55 | O=C(NCC(c1ccco1)N1CCCCC1)c1ccccc1Cl (stereo not given) | -6.05%
56 | COc1ccc(CC(=O)Nc2cnc(-c3ccccc3)nc2)cc1 | -102%
57 | CNC(=O)Nc1ccc(C2(C(=O)NC3CCCC3)CCC2)cc1 | -19.9%
58 | CC1(C)Cc2c(c(-c3ccco3)nc3sc4c(SCCCc5ccccc5)ncnc4c23)CO1 | 11.9%
59 | CCCCS(=O)(=O)N1C[C@H]2CC[C@@]3(N=C(C)N(CC4CC4)C3=O)[C@H]2C1 | 12.5%
60 | COCc1ccc(C(=O)N2CCC3(CC2)CNC(=O)c2ccccc2O3)cc1 | 14.1%
61 | COc1ccccc1NC(=O)N1CCN(Cc2nc3ccccc3o2)CC1 | 7.46%
62 | COc1cccc(N2CCN(C(=O)Nc3ccc4c(c3)NC(=O)CO4)CC2)c1 | 69.6% (active)
63 | COCCn1cnc2c(-c3ccccc3)cn(CC(=O)NCc3ccccc3)c2c1=O | -28.3%
64 | Cc1nn(-c2cccc(F)c2)c2c1C(C(=O)c1cc3ccccc3o1)CC(=O)N2 (stereo not given) | 2.53%
65 | COC(=O)c1ccc(NC(=O)CSc2nnc(C(C)Oc3ccccc3)n2C)cc1 (stereo not given) | 25.4%
66 | COc1ccc(-c2nc(N(Cc3ccccc3)C(=O)CN3CCOCC3)sc2C)cc1 | -14.4%
67 | COc1ccc(C(=O)NCC(=O)Nc2nc3ccccc3[nH]2)c(C)c1 | 9.21%
68 | COCCSc1ccc(-c2cccnc2)nn1 | 1.49%
69 | O=C(NCc1ccncc1)C1CC(=O)N(c2cccc(C(F)(F)F)c2)C1 (stereo not given) | 0.292%

Row | Structure (SMILES) | inhibition
70 | Cc1nnn(C23CC4CC(CC(C(=O)NC5CCCC5)(C4)C2)C3)n1 | 21.2%
71 | Nc1ccc(C(=O)OCC(=O)NC2CCCc3ccccc32)cc1[N+](=O)[O-] (stereo not given) | 31.6% (active)
72 | Cc1ccc(NC(=O)C(OC(=O)c2ccc(S(=O)(=O)N3CCCC3)cc2)c2ccccc2)cc1 (stereo not given) | 0.818%
73 | c1ccc(Sc2nc(-c3ccccc3)nc3ccsc23)cc1 | -19%
74 | Cc1ccc(Cn2c(C(=O)O)c(CNC(C)CCc3ccccc3)c3ccccc32)cc1 (stereo not given) | 35.8% (active)
75 | CCC(=O)N1CCc2cc(S(=O)(=O)NC(Cc3ccccc3)C(=O)Nc3ccccc3OC)ccc21 (stereo not given) | -0.729%
76 | O=C1CNC(=O)N1CC(O)Cn1c2ccc(Br)cc2c2cc(Br)ccc21 (stereo not given) | 6.98%
77 | CCC(=O)c1ccc(OCC(=O)Nc2ccc3nc(C)sc3c2)cc1 | -168%
78 | CC(CCc1ccccc1)NC(=O)/C=C/c1cccc([N+](=O)[O-])c1 (stereo not given) | 34.1% (active)
79 | O=C(COC(=O)C1CCN(S(=O)(=O)c2c(Cl)cccc2Cl)CC1)Nc1ccc2c(c1)CCC2 | 11.6%
80 | N#Cc1ccc(C(=O)Nc2cccc(-c3noc(C4CC4)n3)c2)c(F)c1 | 13.2%
81 | Cc1cnc(C(=O)N2CCC3(CC2)CC(OCC2CC2)CO3)cn1 (stereo not given) | -3.6%
82 | COC(=O)c1ccc(C2c3[nH]c4ccccc4c3C[C@H]3C(=O)N(CC4CCCO4)CC(=O)N23)cc1 (stereo not given in full) | -26.4%
83 | O=C(COc1ccccc1Cl)NCC(c1ccco1)N1CCOCC1 (stereo not given) | -52.2%
84 | Cc1nc(-c2ccc(C)c(S(=O)(=O)NCc3ccccc3Cl)c2)cs1 | 34.4% (active)
85 | O=C(Nc1cccc(-c2cccc(F)c2)c1)C1CCN(Cc2cccc3c2OCO3)CC1 | 36.9% (active)
86 | Cc1ccc(Nc2nc(O)c(CC(=O)Nc3ccc(C(C)C)cc3)s2)cc1C | 0.202%
87 | CCC(=O)Nc1ccc2c(c1)nc(CCN1CCN(c3ccccn3)CC1)n2C | -16.8%
88 | Cc1ccc(C)c(N2CCN(c3nc4ccc(Cl)cc4nc3-n3nc(C)cc3C)CC2)c1 | -8.16%
89 | O=C(Cc1ccccc1)N1CCc2[nH]nc(-c3ccc(F)cc3)c2C1 | -4.25%
90 | Cc1sc2nc(C3CC3)n(C3CCN(C(=O)C(C)C)CC3)c(=O)c2c1C | 18.3%
